The list is not random: actives were taken first. Their share in the collection is about 1.8%.
LGR2 inh: inhibitors of bursicon-induced Drosophila LGR2 receptor cAMP signaling. HEK293 LGR2, CRE-luciferase, bursicon-stimulated, 4 h. inhibition, % at 9.99 µM. hit rate 0.35% among 380,000. AID 720647;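 active means drop in luminescence signal, shown as inhibition above about 50% in the replicate tests, limit read from the data, passing the limit was not always enough; inconclusive means probably only some replicates passing the limit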;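 further: agonist challenge used bursicon conditioned medium at about half maximal strength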
RAD52 inh: inhibitors of human RAD52 DNA annealing; recombinant RAD52 DNA annealing, FRET fluorescence; inhibition, % at 18.7 µM; hit rate 0.46% among 360,000;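 active means every replicate showing at least 50% inhibition; inconclusive means mean inhibition at least 50% but not in every replicate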
Target sequence (P43351 whole entry, looked up): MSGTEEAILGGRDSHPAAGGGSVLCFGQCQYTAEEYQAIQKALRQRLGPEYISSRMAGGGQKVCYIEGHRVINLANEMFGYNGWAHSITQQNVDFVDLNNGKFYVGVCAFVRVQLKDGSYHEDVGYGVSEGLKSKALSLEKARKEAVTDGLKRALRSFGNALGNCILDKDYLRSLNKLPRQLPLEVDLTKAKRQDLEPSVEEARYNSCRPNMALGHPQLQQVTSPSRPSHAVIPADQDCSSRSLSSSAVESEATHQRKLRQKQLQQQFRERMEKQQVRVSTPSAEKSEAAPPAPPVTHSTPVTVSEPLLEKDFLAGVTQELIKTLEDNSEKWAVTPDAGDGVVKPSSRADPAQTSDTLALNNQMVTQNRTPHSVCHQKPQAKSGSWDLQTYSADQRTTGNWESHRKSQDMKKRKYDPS
EWS-Fli inh: blocks EWS/Fli oncoprotein-driven transcription. A673 NR0B1-luciferase reporter, viability-normalised. inhibition, % at 12.6 µM. hit rate 0.67% among 350,000;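 active means mean inhibition of at least 50% after viability correction, with every replicate also passing that limit; inconclusive means mean reaches 50% but only one of two replicates passes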;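 further: firefly luciferase signal divided by Alamar Blue viability fluorescence both relative to DMSO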
CFTR F508del cor: correctors of CFTR F508del function in bronchial epithelial cells; activity (quench increase), % at 7.58 µM; CFBE cells, YFP halide quenching; stimulated with forskolin plus potentiator P3; % fluorescence drop versus neutral controls; hit rate 0.36% among 350,000; AID 720511;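 active means mean added fluorescence quench of at least 8% versus neutral control, with both replicates also reaching 8%; inconclusive means only one of the mean or replicate conditions met; inactive means mean below 8% and not both replicates reaching 8%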;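 further: cells transiently co-express mutant CFTR-F508del with the halide-sensitive YFP; corrector assay measuring rescue of mutant channel to the surface after 24 h compound exposure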
INS-1E GSIS act: primary screen for activators of insulin secretion dependent on glucose, INS-1E cells, GLuc reporter luminescence | INS-1E GLuc reporter insulin secretion, 2-3 h | activation, % at 16.6 µM | hit rate 0.61% among 370,000 | AID 743287;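 active means lowest replicate activation of at least 40%, so every replicate reaches that level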;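 further: 0% = median of neutral control wells and 100% = median of IBMX positive control wells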
RAD54 inh: blocks human RAD54 Holliday junction branch migration; FAM/BHQ fluorescence; inhibition, % at 10.4 µM; hit rate 0.14% among 360,000;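 active means mean normalized replicate activity at least 40 and at least half of replicates scoring 40 or more; inconclusive means only one of the two criteria met; inactive means mean below 40 and under half of replicates reaching 40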;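 further: 0% = median of neutral control wells and 100% = median of positive control wells; inhibitors cause a drop in the FAM fluorescence signal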
* = called active by the depositor; ? = inconclusive; / = no result shown; ! = not confirmed by another sample.

SMILES	LGR2 inh	RAD52 inh	EWS-Fli inh	CFTR F508del cor	INS-1E GSIS act	RAD54 inh
c1csc(-c2nc(NCCCN3CCOCC3)c3ccccc3n2)c1	7.3	-13.4	-13.3	-1.5	5.2	/
COc1ccc(-c2ccc3c(c2)[C@@H]2[C@@H](CCN2S(=O)(=O)c2ccc(F)cc2)[C@@H](CO)N3C)cc1	-3.4	90.2*	8.9	5.2	-48.2	/
CC(Sc1nc2ccccc2c(=O)n1C)C(=O)Nc1ccc2c(c1)OCCO2 (stereo not drawn)	-0.2	-14.4	11.7	24.8*	-56.1	6.3
CCCCn1nnnc1C(c1ccccc1)N1CCN(c2ccc(C(F)(F)F)cn2)CC1 (stereo not drawn)	17.0	-1.3	-2.8	-2.4	-7.4	/
COc1ccc(S(=O)(=O)N2[C@@H]3CNC[C@H]2C3c2ccc(-c3cccc(C)c3)cc2)cc1 (stereo partly drawn)	8.3	65.1*!	-7.7	0.5	14.6	/
CC(N=C1NS(=O)(=O)c2ccccc21)C(=O)NCc1ccncc1 (stereo not drawn)	-6.3	-8.5	0.4	-0.8	1.7	3.0
C#CCOCCOCCOCCNc1nc(N2CCN(C(=O)[C@H](CCCCN)n3cc(CCC(=O)O)nn3)CC2)nc(N2CCN(C(=O)[C@H](Cc3ccc(O)cc3)n3cc(CCO)nn3)CC2)n1	-11.8	0.4	1.5	2.1	10.4	-11.8
CN(Cc1ccccc1)C(=O)COC(=O)c1cc(=O)[nH]c2ccccc12	-13.2	-6.6	0.0	1.5	-9.9	-9.2
COc1cccc(S(=O)(=O)N2C[C@@H]3N[C@H](C2)C3c2ccc(-c3ccccc3C)cc2)c1 (stereo partly drawn)	8.2	42.8	-8.4	-1.4	-4.5	/
CC(C)NC(=O)Nc1ccc2c(c1)C(=O)N([C@@H](C)CO)C[C@@H](C)[C@@H](CN(C)S(=O)(=O)c1ccc(Cl)cc1)O2	17.8	6.8	7.6	-0.2	-5.1	16.3
COc1ccc(N/C=C\C(=O)c2ccc(Br)cc2)cc1OC	-65.4	/	/	/	130.7*	/
O=C(NCCCN1CCOCC1)c1cc(S(=O)(=O)N2CCOCC2)c(Cl)cc1Cl	-4.1	-8.9	1.4	9.0*	7.4	7.7
CC(C)OC(=O)c1nn2c(C(F)(F)F)cc(-c3ccc(Br)o3)nc2c1Br	4.6	/	/	/	157.2*	/
OC(c1ccccc1)(c1ccccc1)C1CCN(CCCOc2cc(F)cc(F)c2)CC1	-5.3	-2.2	8.9	1.8	-42.1	/
O=C(/C=C/c1ccc(Br)cc1)c1ccc(NC(=O)c2ccco2)cc1	-21.8	/	/	/	113.6*	0.5
COc1cccc(S(=O)(=O)N2C[C@@H]3N[C@H](C2)C3c2ccc(-c3ccccc3OC)cc2)c1 (stereo partly drawn)	-4.5	55.8*!	-2.2	-5.0	-25.2	/
CC1=NN(c2nc(-c3ccc(C)cc3)cs2)C(=O)C1N=Nc1ccc(C(N)=O)cc1 (stereo not drawn)	13.9	-22.5	54.6*	-5.5	8.8	/
CC(=O)CSc1ccc(-c2nc3cc(C)c(C)cc3[nH]2)cn1	98.4*	-12.5	68.7*	-0.2	0.5	/
CC(C)OCCCNC(=O)C(=O)N/N=C/c1ccc(OCc2ccccc2)cc1	-1.5	-17.6	-50.7	1.5	11.0	-6.3
C=CCOc1ccc2c(c1)CCC1C2CCC2(C)C(O)C(O)CC12 (stereo not drawn)	-58.6	-12.2	-24.3	-3.0	47.2*	5.9
O=C(c1ccco1)N1N=C(C2CCCCC2)CC1(O)C(F)(F)F (stereo not drawn)	-13.0	-1.4	-11.0	1.4	51.9*	/
CCOc1ccc(C2CC(=O)c3c([nH]c(C(=O)OC)c3C)C2)cc1OC (stereo not drawn)	/	/	/	/	/	-10.9
N#CC(C(=O)c1ccco1)c1ccccn1 (stereo not drawn)	-9.6	/	/	/	42.5*	-2.7
COc1ccc2nc(/C=N/NC(=O)CCNC(=O)OC(C)(C)C)ccc2c1	-8.1	-8.7	-39.9	1.6	/	/
Clc1nc(-c2ccccc2)ncc1Oc1ccccc1	-28.2	-10.0	-21.5	2.2	8.1	1.0
SMILES	LGR2 inh	RAD52 inh	EWS-Fli inh	CFTR F508del cor	INS-1E GSIS act	RAD54 inh
Cc1cc(/C=N/NC(N)=S)c(O)c(/C=N/NC(N)=S)c1	-5.0	-21.2	9.0	14.0*	14.6	-38.7
O=C1c2ccccc2C(=O)N1CCc1csc(-c2ccc(F)cc2)n1	/	/	/	/	/	-25.9
C[C@H]1CN([C@@H](C)CO)S(=O)(=O)c2ccc(C#CC3CC3)cc2O[C@@H]1CN(C)Cc1ccccc1F	22.1	3.1	24.5	0.4	-21.2	-2.2
OC1CCC(Nc2ccn3nc(-c4cccc(OCc5ccccc5)c4)cc3n2)CC1 (stereo not drawn)	52.4*	-84.4	-23.2	-1.3	/	-8.3
CN1C(=O)c2cc(NC(=O)Nc3ccc(Cl)cc3)ccc2OC[C@H]2O[C@H](CC(=O)NCCN3CCCCC3)CC[C@@H]21	5.2	31.3	-19.2	-0.1	-2.2	6.0
Cc1ccc(-c2ccc(C3[C@H]4CNC[C@@H]3N4S(=O)(=O)c3ccccc3)cc2)cc1 (stereo partly drawn)	-13.6	47.5	/	-1.5	-11.3	/
COC(=O)C(CC#Cc1ccc2c(c1)[C@]1(C(=O)N2)[C@H](c2ccccc2OCCO)N2[C@H](c3ccccc3)[C@H](c3ccccc3)OC(=O)[C@H]2[C@@H]1C(=O)N1CCN(c2ncccn2)CC1)C(=O)OC	/	-1.6	59.7*	-3.7	/	5.8
COCCNC(=O)C1(C)CCCN(Cc2ccc(C)c3ccccc23)C1 (stereo not drawn)	1.2	-7.7	8.6	3.3	5.1	-13.5
O=C(CN1C(=O)NC2(CCCC2)C1=O)Nc1cc(C(F)(F)F)ccc1N1CCCCC1	12.6	-6.3	1.5	1.5	-34.1	3.1
C[C@H](CO)N1C[C@H](C)[C@@H](CN(C)C(=O)Nc2ccc(N3CCN(C)CC3)cc2)OCc2cnnn2CCCC1=O	4.6	54.7*!	-14.4	-2.2	-6.1	-13.2
COc1cccc(CNc2ncc(C(=O)Nc3cc(OC)c(OC)c(OC)c3)c(C)n2)c1	-10.7	-13.4	52.3*	4.2	-0.5	-6.6
COc1ccc(N2CCN(C(c3cccs3)C(C)NC(=O)C(=O)N3CCOCC3)CC2)cc1 (stereo not drawn)	4.8	-2.7	1.2	3.1	78.7*	-10.2
O=C(C1CC1)N1C[C@@H]2N[C@H](C1)C2c1ccc(-c2ccccc2F)cc1 (stereo partly drawn)	88.0*!	25.3	11.1	-0.5	9.2	/
OC(c1ccccc1)(c1ccccc1)C1CCN(CCCOc2cccc(OC(F)(F)F)c2)CC1	-0.1	4.3	15.0	3.9	159.9*	/
Cn1c(=O)n(Cc2ccccc2Br)c2ccccc21	-20.1	0.8	3.1	1.6	50.3*	-6.7
C/C(=N/NC(=O)c1ccc(Br)s1)c1ccncc1	-26.5	-2.4	/	4.5	49.9*	3.1
Cn1cc(C(=O)C(=O)N2CCCC2)c2ccccc21	-9.7	-9.4	4.7	-2.7	6.0	1.2
C=CCOc1ccc2c(CC)cc(=O)oc2c1C	-20.6	-6.6	9.1	/	19.5	2.8
Cc1nc(N)c(C#N)c(-c2cccnc2)c1-c1ccccc1	-5.7	-18.8	-11.8	-1.3	41.4*	-9.9
O=C(Nc1ncc(Cc2ccc(SC(F)F)cc2)s1)c1ccc(OC(F)F)cc1	/	4.2	52.7*	/	/	/
NS(=O)(=O)c1ccc(S(=O)(=O)N(CCc2ccccc2)Cc2ccccn2)cc1	-4.2	-5.4	-0.8	8.4*	-15.6	-7.8
Nc1ccc(-c2nc3ccc(C(=O)O)cc3s2)cc1	101.9*	-14.3	84.5*	/	-7.8	/
Nc1ccc[n+](CC(=O)c2ccccc2)c1	1.1	10.3	17.0	/	/	0.4
CCOC(=O)N1CCN(C(=O)C2CCC(=O)N(CCCc3ccccc3)C2)CC1 (stereo not drawn)	-4.7	-16.2	-4.0	0.9	-0.3	1.1
O=C(Nc1ccc2c(c1)OCO2)N1C[C@@H]2N[C@H](C1)C2c1ccc(-c2ccccc2)cc1 (stereo partly drawn)	14.0	68.2*	-7.0	0.8	0.1	/
COc1ccc(CN(C)C[C@@H]2OCCCC[C@H](C)Oc3ccc(NS(=O)(=O)c4c(C)noc4C)cc3C(=O)N([C@@H](C)CO)C[C@@H]2C)cc1	-8.3	/	0.1	1.7	-12.8	7.3

Source: PubChem BioAssay
